High-throughput results deposited in PubChem BioAssay by National Center for Advancing Translational Sciences (NCATS).
FLuc modulator = firefly luciferase modulation, counter-screen for miR-21 project; P08659; purified FLuc, Km substrates, luminescence inhibition; Potency, µM (doses to about 57.5 µM), for inactives: at the highest dose activity change, negative = inhibition, most hits filed as inhibitors; 6.9% of 360,000 active; AID 588342;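 also: plate controls were vehicle for no effect and reference inhibitor for full effect; nearly all actives have a fitted effect of over 55% in size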
Target sequence (P08659 whole entry, looked up): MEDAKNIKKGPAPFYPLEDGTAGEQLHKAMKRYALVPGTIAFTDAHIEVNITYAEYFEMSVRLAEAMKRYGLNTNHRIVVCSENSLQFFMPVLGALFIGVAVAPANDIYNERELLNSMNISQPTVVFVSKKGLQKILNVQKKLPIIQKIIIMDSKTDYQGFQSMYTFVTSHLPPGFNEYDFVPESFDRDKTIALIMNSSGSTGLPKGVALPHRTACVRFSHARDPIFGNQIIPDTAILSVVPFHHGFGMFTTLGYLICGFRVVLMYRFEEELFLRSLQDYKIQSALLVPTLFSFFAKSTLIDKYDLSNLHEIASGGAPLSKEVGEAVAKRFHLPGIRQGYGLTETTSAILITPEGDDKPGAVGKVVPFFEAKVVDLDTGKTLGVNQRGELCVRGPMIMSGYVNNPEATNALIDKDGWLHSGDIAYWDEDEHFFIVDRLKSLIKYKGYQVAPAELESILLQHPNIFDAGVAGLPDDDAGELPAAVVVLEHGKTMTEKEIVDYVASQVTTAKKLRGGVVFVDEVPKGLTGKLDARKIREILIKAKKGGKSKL
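Biochemical qHTS of compounds, final roughly 60 µM downward over six points, against 10 nM purified firefly luciferase using Km concentrations of substrates (10 uM D-luciferin, 10 uM ATP) in Tris acetate pH 7.5 buffer; luminescence output.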
ELG1 genotoxic = induces genotoxicity in HEK293T cells with luciferase-tagged ELG1; HEK293T ELG1-luciferase reporter, luminescence, 16 h; Potency, µM (highest dose often 46 µM), for inactives: at the top dose activity change, positive = activation, actives largely listed as activators; 1.3% of 330,000 active; also: % of control where 0% means no effect; nearly all actives have a fitted effect of over 60% in size
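Cells (2,000/well) expressing the ELG1-luciferase fusion are dosed by pin tool and kept 16 hr at 37 °C, 5% CO2. Signal comes from ONE-Glo luciferase reagent after 30 min at room temperature.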
NPC1 prom act = activators of NPC1 promoter | 2.4% of 320,000 active | Huh7 NPC1 promoter luciferase reporter, 24 h | Potency, µM (series often up to 9.22 µM), for inactives: top-dose activation, actives largely listed as activators; also: % of control where 0% means no effect; nearly all actives have a fitted effect of over 60% in size
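Luminescence from an NPC1 promoter-driven luciferase reporter in stably transfected Huh7 cells was measured after 24 h compound treatment at 37 °C, followed by 10 min ambient incubation with luciferase detection reagent.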
Luc counter = counter-screen: inhibitors of Kinase-Glo firefly luciferase | Q27757 | Kinase-Glo luciferase, ATP luminescence, 8 min | Potency, µM (top dose mostly 38.3 µM), inactives show top-dose activity change, negative = inhibition, hits mostly inhibitors | 0.28% of 200,000 active; also: % is scaled to controls: 0 for no effect and ±100 for the full control effect; nearly all actives have a fitted effect of over 60% in size
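Kinase-Glo luciferase light output from ATP and luciferin was measured with 10 uM ATP, within the enzyme's linear range. Buffer: 50 mM imidazole pH 7.2, 50 mM KCl, 7 mM MgCl2, 0.01% Tween 20, 0.05% BSA; luminescence read after 8 min at ambient temperature.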
Rab9 prom act = activators of Rab9 promoter; Huh7 Rab9 promoter-luciferase reporter, luminescence, 24 h; Potency, µM (titrated, usually from 9.22 µM), for inactives: at the highest dose activation, negative = inhibition, usual class: activators; 2.8% of 320,000 active; AID 485297; also: % of control where 0% means no effect; nearly all actives have a fitted effect of over 60% in size
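Cell-based reporter: Huh7 stable for Rab9 promoter-driven luciferase, plated in reduced-serum medium with 10% FBS at 1500 cells/well, compound-treated 24 h at 37 °C, luminescence read after 10 min reagent.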
SMN2 splice up = enhancers of SMN2 splice variant expression; HEK293 SMN2-luciferase splicing reporter, luminescence, 30-36 h; Potency, µM (series often up to 46.1 µM), without a hit: at the top dose activity change, positive = activation, usual class: activators; 2.8% of 210,000 active; AID 1458; also: % of control where 0% means no effect; nearly all actives have a fitted effect of over 55% in size
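HEK293 cells carry an SMN2 minigene-luciferase reporter in which exon 7 inclusion puts luciferase in frame. Cells were seeded at 2000 cells/well, attached for 10-12 hours, then exposed to compounds for 30-36 hours at 37C before ONE-Glo luminescence.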
The depositor's hits bear a star; ? = inconclusive; . = no result shown; [ ] = dose if it differs, or a comment. Only some compounds are listed: those with a hit (about 7.3% of all), similar ones and a draw of the others. Calls follow the shape of the dose curve; as a rule, active = well fitted curve in the direction sought with a large enough effect; inconclusive = small, poorly fitted or top-dose-only effect, or another doubt; inactive = no such curve, though single readings can be large; an effect the other way counts as inactive or inconclusive. Potency is read from the fitted curve at half-maximal effect.

SMILES	FLuc modulator	ELG1 genotoxic	NPC1 prom act	Luc counter	Rab9 prom act	SMN2 splice up
O=C(OCC1CC(c2ccccn2)=NO1)c1ccc(Br)cc1 (centres undefined)	16.9µM*	12.8%	11.8%	-8.8%	9.0%	-5.4%
Cc1ccc(C)c(NC(=O)CCc2nc3cccnc3n2Cc2cccs2)c1	-7.0%	.	.	.	.	-8.6%
O=c1oc2ccccc2c(N2CCN(c3ccccc3F)CC2)c1CN1CCCC1	-0.8%	.	.	.	.	6.9%
COc1cc(C(CC(=O)Nc2cc(C)ccc2C)N2Cc3ccccc3C2=O)cc(OC)c1OC (centres undefined)	0.4%	.	.	.	.	.
Cc1ccc(NC(=S)c2ccncc2)cc1	?	-0.9%[9.26 µM]	4.3%	.	-0.6%	.
C(CCc1nnc2c(n1)CCCC2)Cc1nnc2c(n1)CCCC2	.	.	.	-0.6%[7.66 µM]	.	0.1%[9.22 µM]
CCOC(=O)C1=C(Cc2ccc(C)cc2)C(=O)c2ccccc2C1=O	13.5µM*	4.4%	-5.5%	-3.2%	-12.4%	-98.3%
Brc1ccccc1-c1nnc(SCc2nc3ccccc3s2)o1	7.57µM*	?	21.9%	-3.3%	?	14.1µM*
CCc1ccc(NC(=O)Cn2c(=O)n(CCc3ccccc3)c(=O)c3sc4ccccc4c32)cc1	-0.6%	.	.	.	.	8.7%
COc1ccc(Cc2nc(-c3cccs3)no2)cc1	15.1µM*	?	?	3.3%	?	?
CCOc1ccccc1C(=O)N1CC(=O)Nc2ccc(Cl)cc2C1c1ccccc1 (centres undefined)	-12.4%	.	.	.	.	-6.7%
CC(C)C1C(=O)Nc2ccc(S(=O)(=O)NCCc3ccc(Cl)cc3)cc21 (centres undefined)	-2.9%	.	.	.	.	.
O=C(N/N=C/c1ccc(-c2ccccc2C(=O)O)o1)c1cccs1	13.5µM*	3.5%	15.0%	-10.6%	3.2%	6.3%
COc1ccc(C(=O)COC(=O)CCn2nnc(-c3cccc(O)c3OC)n2)cc1	9.53µM*	11.5%	-1.3%	-6.6%	4.4%	-0.8%
CCOc1ccc(-c2cc(CCCC(=O)NCCc3ccc(OCC)c(OCC)c3)no2)cc1	9.53µM*	.	.	.	.	20.1%
CCc1ccc(-c2nc(CS(=O)CC(=O)NC3CC3)c(C)o2)cc1 (centres undefined)	?	2.2%	-3.7%	.	-2.7%	.
COc1ccc(-n2c(C)cc(/C=C(\C#N)C(=O)NCc3ccco3)c2C)cc1	12µM*	-0.1%	8.0%	4.4%	0.2%	-7.4%
O=C(OCC(=O)N1CCc2ccccc2C1)c1cccs1	10.7µM*	-1.0%	-1.7%	-4.8%	-4.3%	28.5%
Cc1cc(C(=O)COc2cccnc2[N+](=O)[O-])c(C)n1Cc1ccco1	?	11.3%	8.7%	-0.4%	16.5%	-18.5%
CSCCC(NC(=O)c1cccc([N+](=O)[O-])c1)c1nc2ccccc2[nH]1 (centres undefined)	-7.5%	-0.6%	-1.7%	-0.1%	0.8%	12.9%
O=C(Cc1ccccc1)N/N=C/c1cccnc1	2.5%	2.1%	1.1%	.	0.8%	.
O=C(COc1ccc(Cl)cc1Cl)Nc1cccc(-c2ccc(N3CCOCC3)nn2)c1	0.426µM*	1.83µM*	?	.	1µM*	.
CC(/C=N/NC(=O)c1c(Br)cnn1C)=C\c1ccccc1	16.9µM*	7.8%	23.0%	1.5%	16.8%	13.6%
CN(CC(=O)Nc1ccc2c(c1)OCO2)S(=O)(=O)c1cccs1	16.9µM*	?	?	.	?	.
Cc1cccc(C)c1-n1ncc(C(=O)NCCCN2CCC(C)CC2)c1C1CCN(C(=O)OC(C)(C)C)CC1	-1.9%	.	.	.	.	.
SMILES	FLuc modulator	ELG1 genotoxic	NPC1 prom act	Luc counter	Rab9 prom act	SMN2 splice up
CC1CCN(C(=O)c2cc(-c3ccc(Br)cc3)on2)CC1	4.78µM*	.	.	.	.	-0.7%
Cc1cc(=O)n2nc(-c3ccccc3)sc2n1	?	?	?	-23.8%	2µM*	12.6µM*
CCOC(=O)c1cnn(-c2nc(-c3ccc(C)cc3)cs2)c1C(F)(F)F	-14.7%	0.9%	1.9%	-7.6%	-5.2%	4.0%
COc1ccc(NC(=O)CSCC(=O)N=c2sccn2C)cc1	3.6%	5.9%	1.3%	.	6.1%	.
COc1ccc(C)cc1NS(=O)(=O)c1ccc2c(c1)[C@H]1C=CC[C@H]1[C@@H](c1cccc(Cl)c1)N2	-19.9%	.	.	.	.	-0.6%
CC(=O)N(C)C1=C(O)c2ccccc2C(=O)C1=O	2.1%	2.0%	-2.7%	-7.7%	1.0%	0.1%
CC(=O)Nc1ccc(NC(=O)CC(C)n2ccc(C)n2)cc1 (centres undefined)	-0.5%	.	.	.	.	.
COc1ccc(CCN(/C=C2\Sc3ccccc3C2=O)C(C)=O)cc1OC	26.9µM*	-0.4%	-4.9%	.	-2.6%	.
Cc1c(Cl)cccc1NC(=O)CCS(=O)(=O)c1ccc2c(c1)CC(C)N2C(=O)C1CC1 (centres undefined)	-4.9%	.	.	.	.	.
CCc1c(C)sc(NC(=O)c2cc(C)on2)c1C#N	12µM*	?	?	-1.2%	?	26.1%
Cc1ccc(C(=O)ON=C2CCN(c3ccc([N+](=O)[O-])cc3)CC2)cc1	10.7µM*	-1.0%	0.1%	-5.7%	6.5%	-5.5%
O=c1cc2[nH]c3ccccc3c(=O)n2nc1-c1ccccc1	19µM*	13µM*	?	-2.7%	?	22.1%
CCOc1ccc2nc(NC(=O)c3cnc(C)cn3)sc2c1	6.01µM*	0.1%	24.5%	-6.1%	18.4%	-27.3%
COc1ccc(CCNC(=O)Cc2c(C)c3cc4c(C(C)(C)C)coc4c(C)c3oc2=O)cc1	3.8%	.	.	.	.	2.8%
COC(=O)c1ccc2c(c1)N(Cc1nc(-c3cccc(C)c3)oc1C)C(=O)C1CCCN21 (centres undefined)	-1.3%	8.9%	0.5%	-5.0%	2.3%	10µM*
CCn1c(C)cc(C=C2C(=O)c3ccccc3C2=O)c1C	0.477µM*	?	?	-21.2%	?	?
FC(F)(F)c1cnc(-c2cnc(-c3cccnc3)nc2)c(Cl)c1	?	?	2.51µM*	-3.2%	3.98µM*	12.6µM*
COc1ccc(/C=N/Nc2nc3ccccc3[nH]2)cc1OC	7.57µM*	11.1%	?	-5.9%	?	0.8%[1.84 µM]
C[N+]1(C)CCc2cc(O)c(O)cc2[C@H]1Cc1ccc(O)c(O)c1	.	.	.	-1.7%[7.66 µM]	.	-2.7%[9.22 µM]
COc1cc(C(=O)N2CCNC(=O)C2CC(=O)Nc2ccc(C)c(C)c2)cc(OC)c1OC (centres undefined)	5.9%	.	.	.	.	-3.8%
Cc1nn2c(=O)cc(COC(=O)c3ccc(NC(=O)COc4ccc(Cl)cc4)cc3)nc2s1	1.3%	.	.	.	.	.
CC(C)c1ccc(O)c(NC(=O)c2ncn[nH]2)c1	?	-1.3%	-5.0%	-1.7%	17.9%	-14.4%
CCN(CC)c1ccc(NC(=O)c2cc(C)nc3c2c(C)nn3-c2ccc(C)cc2)c(C)c1	-6.3%	.	.	.	.	.
CC1(C)Cc2c(sc(NC(=O)Nc3ccccc3)c2C(N)=O)CO1	12µM*	?	4.47µM*	.	1.26µM*	.
